Here are results for 16 molecules from PubChem BioAssay (NCI).

Molecules are shown by their SMILES. The panel holds about 83,000 compounds, 20% with a hit somewhere; the sample as a whole holds those more often.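 Growth was measured after 48 h exposure to one concentration of compound in 96-well plates. Values under 10 count as active.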 Values without a mark were called inactive. The source made the active and inactive calls.

Some test systems named below: SR leukemia; RPMI-8226 leukemia; OVCAR-8 ovarian; OVCAR-5 ovarian; OVCAR-4 ovarian; SK-OV-3 ovarian; IGROV1 ovarian; OVCAR-3 ovarian; HS 578T breast; NCI/ADR-RES ovarian.
What all share (experiment): NCI-60 one-dose screen, 48 h (100 = growth as untreated, 0 = no growth, -100 = all killed)
Holding throughout (settings): 10 µM unless noted

For `C#CCC1(c2ccc(F)c(F)c2)NS(=O)(=O)c2ccccc21` (stereo not given), the growth with SR leukemia is 76%; in the experiment with RPMI-8226 leukemia, 109%; in the experiment with OVCAR-8 ovarian it was 93.9%; in the experiment with OVCAR-5 ovarian, 107%; in the experiment on OVCAR-4 ovarian, 105%; with SK-OV-3 ovarian, 96.9%. Further, the growth with IGROV1 ovarian is 94.3%; in the experiment on OVCAR-3 ovarian it was 109%; with HS 578T breast, 101%; in the experiment with NCI/ADR-RES ovarian, 103%.

Take `Cc1nc(Nc2cccnc2)sc1C(=O)/C=C/c1ccc(F)cc1`: the growth in the experiment on SR leukemia is 18.6%; in the experiment with RPMI-8226 leukemia, 1.5% (active); in the experiment on OVCAR-8 ovarian, 21.8%; with OVCAR-5 ovarian, 56.4%; in the experiment on OVCAR-4 ovarian, 63.8%; in the experiment on SK-OV-3 ovarian, 71.6%. The growth with IGROV1 ovarian is 29.9%; with OVCAR-3 ovarian it was 5.9% (active); in the experiment on HS 578T breast, 96.4%; in the experiment with NCI/ADR-RES ovarian it was 38.4%.

As for `C/C(=C\c1csc(C)n1)[C@@H]1C[C@@H]2O[C@]2(C)CCC[C@H](C)[C@H](O)[C@@H](C)C(=O)C(C)(C)[C@@H](O)CC(=O)N1`, the growth in the experiment on SR leukemia was -39.1% (active); with RPMI-8226 leukemia it was -45.3% (active); with OVCAR-8 ovarian it was -74% (active); with OVCAR-5 ovarian, -6.81% (active); in the experiment with OVCAR-4 ovarian it was 14.8%; in the experiment with SK-OV-3 ovarian it was -8.54% (active). The growth with IGROV1 ovarian was -85.5% (active); in the experiment on OVCAR-3 ovarian it was -100% (active); in the experiment on HS 578T breast, -61.7% (active); in the experiment with NCI/ADR-RES ovarian, -70.2% (active).

As for `O=c1cc(C2NCCc3c2[nH]c2ccccc32)c2c(ccc3ccccc32)o1` (stereo not given), the growth in the experiment with SR leukemia was 51.3%; in the experiment on RPMI-8226 leukemia it was 73.6%; in the experiment on OVCAR-8 ovarian, 60.1%; in the experiment with OVCAR-5 ovarian it was 78.3%; with OVCAR-4 ovarian, 62.3%; in the experiment with SK-OV-3 ovarian, 5.15% (active). Besides, the growth is 33.4% with IGROV1 ovarian, 95.1% with OVCAR-3 ovarian, 55.9% with HS 578T breast and 78.7% with NCI/ADR-RES ovarian.

As to `CN1CCN(CCCOc2ccc3nc(Nc4ccc(C(F)(F)F)c(Cl)c4)ccc3c2)CC1`, the growth in the experiment with SR leukemia is -6.45% (active); in the experiment with RPMI-8226 leukemia, -6.92% (active); with OVCAR-8 ovarian it was 31.3%; in the experiment on OVCAR-5 ovarian, 22.4%; in the experiment with OVCAR-4 ovarian, 41.7%; in the experiment with SK-OV-3 ovarian, 55.5%. Further, the growth in the experiment on IGROV1 ovarian is 13.7%; with OVCAR-3 ovarian, -11.8% (active); with HS 578T breast, 16.3%; with NCI/ADR-RES ovarian, 20.4%.

Consider `COc1cc(OC)c(C(=O)/C=C/c2cccc(C#N)c2)c(OC)c1`, for which the growth is 3.17% (active) in the experiment on SR leukemia; 1.52% (active) in the experiment with RPMI-8226 leukemia; 7.46% (active) in the experiment on OVCAR-8 ovarian; 40.1% in the experiment with OVCAR-5 ovarian; 18.1% with OVCAR-4 ovarian; 0.849% (active) in the experiment on SK-OV-3 ovarian. Also, the growth in the experiment on IGROV1 ovarian is 9.48% (active); in the experiment with OVCAR-3 ovarian, 9.13% (active); in the experiment with HS 578T breast it was 17.6%; in the experiment on NCI/ADR-RES ovarian, 14.8%.

For the molecule `COc1ccc(-c2nc(-c3nc4ccc(F)cc4[nH]3)cc3c2[nH]c2ccccc23)cc1`, the growth in the experiment with SR leukemia was 15.5%; in the experiment with RPMI-8226 leukemia it was -5.03% (active); in the experiment with OVCAR-8 ovarian it was 13.6%; in the experiment with OVCAR-5 ovarian, 77.8%; in the experiment on OVCAR-4 ovarian, 45.8%; with SK-OV-3 ovarian, 87%. For the same molecule, the growth in the experiment on IGROV1 ovarian was 27%; with OVCAR-3 ovarian it was 42.3%; in the experiment on HS 578T breast, 42.4%; with NCI/ADR-RES ovarian, 19.7%.

Consider `COc1cccc(/C=C2\SC(N3CCN(c4ccccn4)CC3)=NC2=O)c1`, for which the growth was 89.7% in the experiment on SR leukemia; 85.8% in the experiment on RPMI-8226 leukemia; 100% in the experiment with OVCAR-8 ovarian; 113% in the experiment on OVCAR-5 ovarian; 110% in the experiment on OVCAR-4 ovarian; 111% with SK-OV-3 ovarian. Also, the growth in the experiment with IGROV1 ovarian was 103%; in the experiment on OVCAR-3 ovarian, 100%; with HS 578T breast it was 95.8%; in the experiment on NCI/ADR-RES ovarian it was 103%.

On to `COc1ccc(C(=O)c2cc(OC)c(OC)c(OC)c2)cc1/C=C/C(=O)c1ccc(O)cc1`, for which the growth in the experiment on SR leukemia is 10.6%; with RPMI-8226 leukemia it was 9.18% (active); with OVCAR-8 ovarian, 22.3%; in the experiment on OVCAR-5 ovarian, 69.5%; in the experiment with OVCAR-4 ovarian it was 43.6%; in the experiment with SK-OV-3 ovarian it was 18.5%. The growth in the experiment with IGROV1 ovarian is 45.9%; in the experiment with OVCAR-3 ovarian, -10.5% (active); with HS 578T breast, 43.4%; in the experiment with NCI/ADR-RES ovarian it was 16.2%.

Consider `Cc1cc(C)c(NC(=O)c2sc3nc4c(cc3c2N)CN(Cc2ccccc2)CC4)c(C)c1`, for which the growth is 10.1% in the experiment with SR leukemia; 20.9% in the experiment with RPMI-8226 leukemia; 46.6% in the experiment with OVCAR-8 ovarian; 57.1% in the experiment on OVCAR-5 ovarian; 31.6% with OVCAR-4 ovarian; 23.9% with SK-OV-3 ovarian. The growth with IGROV1 ovarian is 24.1%; in the experiment with OVCAR-3 ovarian, -3.04% (active); with HS 578T breast it was 21%; in the experiment on NCI/ADR-RES ovarian it was 18.5%.

Regarding `O=S(=O)(NCCCNc1cc(-c2cn(-c3ccccc3)nc2-c2cccc(O)c2)ccn1)c1cccc2ccccc12`, the growth in the experiment with SR leukemia was 13.9%; with RPMI-8226 leukemia, 7.85% (active); in the experiment with OVCAR-8 ovarian, 48.4%; with OVCAR-5 ovarian, 59.7%; in the experiment on OVCAR-4 ovarian it was 45.2%; with SK-OV-3 ovarian it was 58.8%. Also, the growth with IGROV1 ovarian was 51%; in the experiment on OVCAR-3 ovarian, 49.8%; in the experiment with HS 578T breast, 15.6%; with NCI/ADR-RES ovarian it was 39.9%.

With `CCN(CC)CCC(=O)c1cccc2ccccc12`, the growth was 53.4% in the experiment on SR leukemia; 44.4% in the experiment on RPMI-8226 leukemia; 104% with OVCAR-8 ovarian; 98.3% in the experiment with OVCAR-5 ovarian; 119% with OVCAR-4 ovarian; 121% with SK-OV-3 ovarian. Moreover, the growth was 101% with IGROV1 ovarian, 113% in the experiment on OVCAR-3 ovarian, 101% with HS 578T breast and 104% in the experiment on NCI/ADR-RES ovarian.

Consider `O=C1NC(Cc2c[nH]c3ccccc23)C(=O)N1Cc1ccc(Cl)cc1` (stereo not given), for which the growth was 90.1% with SR leukemia; 73.1% in the experiment on RPMI-8226 leukemia; 97.9% in the experiment with OVCAR-8 ovarian; 108% in the experiment with OVCAR-5 ovarian; 96.9% in the experiment with OVCAR-4 ovarian; 101% in the experiment with SK-OV-3 ovarian. For the same molecule, the growth in the experiment with IGROV1 ovarian is 85.2%; with OVCAR-3 ovarian, 106%; with HS 578T breast, 108%; in the experiment on NCI/ADR-RES ovarian it was 106%.

On to `CC(C)C(C(=O)CCN(C)C)c1ccc(Cl)cc1` (stereo not given), for which the growth in the experiment with SR leukemia was 84%; in the experiment on RPMI-8226 leukemia, 67.5%; in the experiment on OVCAR-8 ovarian, 93.3%; in the experiment with OVCAR-5 ovarian it was 115%; with OVCAR-4 ovarian, 109%; in the experiment with SK-OV-3 ovarian, 85.2%. Also, the growth in the experiment with IGROV1 ovarian was 105%; with OVCAR-3 ovarian, 108%; with HS 578T breast it was 101%; with NCI/ADR-RES ovarian, 106%.

`CCOC(=O)c1ccccc1NC(c1ccccc1)c1ccc2cccnc2c1O` (stereo not given): the growth with SR leukemia was 17.7%; in the experiment on RPMI-8226 leukemia it was 17.5%; in the experiment on OVCAR-8 ovarian it was 17%; in the experiment on OVCAR-5 ovarian, 53.7%; in the experiment on OVCAR-4 ovarian it was 21.5%; in the experiment on SK-OV-3 ovarian, 14.1%. For the same molecule, the growth was 41.8% with IGROV1 ovarian, 32.6% in the experiment with OVCAR-3 ovarian, 71.6% with HS 578T breast and 11.9% in the experiment on NCI/ADR-RES ovarian.

Consider `CC(=O)OCC1OC(OCC2OC(OC(C)=O)C(OC(C)=O)C(OC(C)=O)C2OC(C)=O)C(OC(C)=O)C(OC(C)=O)C1OC(C)=O` (stereo not given), for which the growth is 98% in the experiment on SR leukemia; 99.3% in the experiment on RPMI-8226 leukemia; 95.2% with OVCAR-8 ovarian; 101% with OVCAR-5 ovarian; 107% with OVCAR-4 ovarian; 89.9% in the experiment with SK-OV-3 ovarian. Also, the growth was 106% in the experiment with IGROV1 ovarian, 109% in the experiment with OVCAR-3 ovarian, 97.2% with HS 578T breast and 101% in the experiment with NCI/ADR-RES ovarian.
